In the library only some 1.4% were active in any assay of this set; here they are far more common.
MEX-5 binding: MEX-5 zinc finger RNA-binding disruptors – biochemical, C. elegans, fluorescence polarization, MLPCN library, primary screen; MEX-5/FITC-TCR2 RNA binding; active compounds read low; activity score (negative = inhibition of binding), % at 10 µM; AID 1832, 2009; Zinc finger protein mex-5 (Caenorhabditis elegans), Q9XUB2; 300,000 compounds, 0.38% hits;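 active = inhibition past about -25% in most replicates, and total fluorescence under double the plate's negative control median, limit read from the data; inconclusive = replicates evenly split on the limit, or fluorescence at least double controls; inactive = too little inhibition in most replicates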;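 also: 0% = DMSO and -100% = 5 µM competing unlabeled TCR2 RNA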
MCL1-BIM inh: inhibitors of MCL1 binding to BIM-BH3, primary screen, biochemical, fluorescence polarization | GST-MCL1 / FITC-Bim-BH3 fluorescence polarization | AID 2057, 2009 | inhibition, % at 10.9 µM | Induced myeloid leukemia cell differentiation protein Mcl-1 (Homo sapiens), Q07820 | 320,000 compounds, 0.68% hits;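 active = inhibition above the mean inhibition of all tested compounds plus 3 SD, set per campaign, cut at about 40% in these data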;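 also: 0% = DMSO wells and 100% = unlabeled Bim-BH3 peptide control; higher means more loss of mP so more displacement of Bim peptide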
Target sequence (Q07820 whole entry, looked up): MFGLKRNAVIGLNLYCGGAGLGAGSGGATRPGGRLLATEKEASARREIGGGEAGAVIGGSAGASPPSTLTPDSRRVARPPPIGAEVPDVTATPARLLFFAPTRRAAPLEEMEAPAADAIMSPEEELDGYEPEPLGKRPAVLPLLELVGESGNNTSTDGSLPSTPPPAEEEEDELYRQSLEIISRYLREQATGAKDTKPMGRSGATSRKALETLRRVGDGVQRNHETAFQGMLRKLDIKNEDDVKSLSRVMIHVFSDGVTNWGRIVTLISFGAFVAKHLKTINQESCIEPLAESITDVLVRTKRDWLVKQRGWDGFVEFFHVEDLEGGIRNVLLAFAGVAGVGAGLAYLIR
BCLXL inh: inhibitors of human Bcl-xL, primary screen, biochemical, fluorescence polarization, HTS | GST-Bcl-xL / FITC-Bim BH3 peptide fluorescence polarization | inhibition, % at 10.9 µM | 320,000 compounds, 0.7% hits | AID 2129, 2009;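 active = inhibition above the mean of all tested compounds plus 3 SD, cutoff set per campaign, cut at about 30% in these data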;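 also: 0% = DMSO wells and 100% = unlabeled Bim-BH3 peptide competitor; inhibitors lower millipolarization by displacing the labeled peptide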
Target sequence (Q07817 whole entry, looked up): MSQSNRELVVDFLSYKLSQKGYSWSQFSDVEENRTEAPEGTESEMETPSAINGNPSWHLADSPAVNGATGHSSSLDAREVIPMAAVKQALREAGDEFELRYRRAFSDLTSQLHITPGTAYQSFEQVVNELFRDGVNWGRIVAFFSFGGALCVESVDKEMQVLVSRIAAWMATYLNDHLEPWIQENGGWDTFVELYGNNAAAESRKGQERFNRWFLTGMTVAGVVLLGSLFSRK
E coli Lon inh: inhibitors of E. coli Lon protease, primary screen, biochemical, fluorescence polarization | inhibition, % at 7.94 µM | AID 602123, 2011 | P0A9M0 | purified E. coli Lon protease | 360,000 compounds, 0.42% hits; in the data active = inhibition above about 13%, passing the limit was not always enough;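 also: 0% = enzyme with probe and DMSO and 100% = no enzyme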
GLD-1 RNA inh: GLD-1/TGE RNA complex disruptors, primary screen, biochemical, fluorescence polarization. Female germline-specific tumor suppressor gld-1 (Caenorhabditis elegans), Q17339. purified GLD-1 + fluorescein TGE RNA. inhibition, % at 5.96 µM. 320,000 compounds, 0.44% hits. AID 2280, 2010;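 active = percent inhibition above a per-plate cutoff, the plate mean of test compounds plus 3 SD, cut at about 30% in these data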;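 also: 0% = DMSO wells with GLD-1 and probe and 100% = wells lacking GLD-1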
BCLXL inh confirm: Bcl-xL inhibitors blocking Bim BH3 binding, confirmation, counter-screen for MCL1 inhibitor project, biochemical, fluorescence polarization; shares compounds with MCL1-BIM inh; GST-Bcl-xL / FITC-Bim BH3 peptide FP binding; inhibition, % at 10.9 µM; 1,700 compounds, 54% hits; AID 2166, 2009;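 active = inhibition above a cutoff equal to the mean inhibition of all tested compounds plus 3 SD, cut at about 30% in these data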;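 also: 0% = DMSO wells and 100% = unlabeled Bim BH3 control peptide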
MCL1 inh confirm: inhibitors of MCL1 binding to BIM-BH3, confirmation, biochemical, fluorescence polarization, triplicate. shares compounds with MCL1-BIM inh. GST-MCL1 / FITC-Bim-BH3 fluorescence polarization. inhibition, % at 10.9 µM. 1,700 compounds, 61% hits. AID 2168, 2009;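 active = inhibition above the average of all tested compounds plus 3 SD, cut at about 40% in these data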;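 also: 0% = DMSO wells and 100% = unlabeled Bim-BH3 control peptide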
GLD-1 TGE cf: GLD-1/TGE RNA binding inhibitors, retest, confirmation, biochemical, fluorescence polarization, triplicate; shares compounds with GLD-1 RNA inh; GLD-1/FL-TGE RNA fluorescence polarization; inhibition, % at 5.96 µM; 550 compounds, 10% hits; AID 2459, 2010;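 active = average inhibition across triplicates above the hit cutoff set in the primary screen, cut at about 32% in these data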;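 also: 0% = GLD-1 with RNA probe and DMSO and 100% = wells lacking GLD-1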
* = called active by the depositor; ? = inconclusive; . = no result given; + = active, no number.

SMILES	MEX-5 binding	MCL1-BIM inh	BCLXL inh	E coli Lon inh	GLD-1 RNA inh	BCLXL inh confirm	MCL1 inh confirm	others
COc1ccc(NC(=O)CN(C)C(=O)CNC(=O)c2ccc3ccccc3c2)cc1	.	.	.	5	.	.	.
Nc1cccc2c1C(=O)N(c1ccccc1)C2=O	-26*	80*	69*	14	70*	65*	79*	GLD-1 TGE cf=67*
N#C/C(=C\c1ccco1)c1nc2ccccc2s1	-10	75*	79*	-54	55*	15	16
Cc1cc(F)ccc1C(O)c1ncc(-c2ccccc2Cl)[nH]1 (configuration not stated)	.	.	.	-16	.	.	.
CCOC(=O)CC(=O)CSc1nc(-c2cccnc2)cc(C)c1C#N	-1	62*	61*	-11	36*	8	-1	GLD-1 TGE cf=3
Cc1ccc(NC(=O)C(C)Sc2nnc(C)n2C2CC2)cc1S(=O)(=O)N1CCOCC1 (configuration not stated)	.	-20	-7	-3	-1	.	.
NCCCC[C@@H](C(=O)N1CCNCC1)n1cc(CN)nn1	.	0	5	-2	-2	.	.
Cc1ccc(C(=O)NNC(=O)c2ccc(NS(=O)(=O)c3cccs3)cc2)o1	.	+	61*	0	46*	-1	-3	GLD-1 TGE cf=-5
O=C(O)C1=C[C@H](c2coc3ccccc3c2=O)C[C@H](OCCCCO)O1	-2	59*	9	6	16	13	7
Cc1c(C)n(CCC#N)c2ccccc12	2	3	-1	-4	-1	.	.
COc1cccc(N=C2NC(=O)/C(=C/c3cc([N+](=O)[O-])ccc3O)S2)c1	-2	-55	-19	-34	-8	.	.
OCCC1CN(Cc2cccc3nccnc23)CCN1Cc1ccc(F)cc1 (configuration not stated)	-1	60*	60*	-2	46*	9	7	GLD-1 TGE cf=-1
CC(CS(=O)(=O)c1cccc2cccnc12)N1CCCCC1 (configuration not stated)	-15	65*	62*	7	40*	33*	42*
Cc1ccc2[nH]c(=O)c3cc(C(=O)NC(C)C)sc3c2c1	0	167*	138*	-6	155*	21	20
N#CC1=C(N)n2c(s/c(=C\c3ccco3)c2=O)=C(C#N)C1c1ccco1 (configuration not stated)	-12	55*	44*	-18	7	104*	150*
CC(NS(=O)(=O)OCC(Cl)(Cl)Cl)c1ccc(C(C)(C)C)cc1 (configuration not stated)	-1	0	3	5	14	.	.
COC(=O)CCC(=O)OC1(C)C(=O)C2=CN(Cc3ccc(OC)cc3)C(c3ccc(OC)cc3)=CC2=C(Br)C1=O (configuration not stated)	-8	6	11	-42	6	.	.
CC(=O)Nc1c2c(nn1-c1ccc(C)cc1)CS(=O)(=O)C2	0	5	1	1	-6	.	.
COc1ccc(CNC(=O)C2CCCN(c3ncnc4c3nc3n4CCCCC3)C2)cc1 (configuration not stated)	1	4	0	3	2	.	.
CC(=O)OCC1=C(C(=O)O)N2C(=O)C(NC(=O)CCn3nc(C)c(Cl)c3C)C2SC1 (configuration not stated)	-3	6	6	-3	-4	.	.
CC(OC(=O)/C(C#N)=C/c1ccc(N(C)C)cc1)C(=O)NCc1ccco1 (configuration not stated)	-3	129*	111*	12	77*	99*	142*	GLD-1 TGE cf=56*
Cc1nn(C)c(=O)n1-c1ccccc1	-3	-8	4	-1	-5	.	.
CSc1nc2nc3c(cc2c(=O)n1-c1ccccc1C)COC(C)(C)C3	-1	59*	57*	5	46*	-4	0	GLD-1 TGE cf=-6
O=C(CCCN1C(=O)/C(=C/c2ccco2)SC1=S)Nc1ccccc1C(=O)O	-17	83*	40*	-8	-1	39*	73*
CC(=O)OCC1=C(C(=O)O)N2C(=O)C(NC(=O)CCn3nc(C(F)(F)F)c(Br)c3C3CC3)C2SC1 (configuration not stated)	-4	65*	9	-1	-1	24	96*
SMILES	MEX-5 binding	MCL1-BIM inh	BCLXL inh	E coli Lon inh	GLD-1 RNA inh	BCLXL inh confirm	MCL1 inh confirm	others
O=C1c2ccccc2-c2onc3ccc(Oc4ccccc4)c1c23	-15	61*	63*	-19	37*	20	25
COc1ccc(N2CCCC2)c(NC(=O)c2ccc(Br)o2)c1	-6	56*	48*	1	38*	22	16	GLD-1 TGE cf=41*
CN(C)c1ccc(NC2=C(Cl)C(=O)c3ccccc3C2=O)cc1	-3	41*	28	-5	4	32*	37
Cc1cccc(C(=O)Nc2ccc(C(=O)N/N=C/c3ccc(C)o3)cc2)c1	-2	-3	-1	3	1	.	.
COc1ccc2[nH]c(C)c(CCN(Cc3cccs3)C(=S)Nc3ccc(F)cc3)c2c1	-6	75*	73*	17	49*	41*	52*	GLD-1 TGE cf=-1
Cc1nc2ccn(Cc3ccccc3)c(=O)c2cc1C(=O)N1CCN(c2ccccc2)CC1	0	9	7	-3	-1	.	.
CC(=O)N1CCC(C(=O)Nc2ccc(S(=O)(=O)N3CCCC(C)C3)cc2)CC1 (configuration not stated)	.	.	.	-4	.	.	.
Cc1c(C(=O)O)sc2nc(-c3cccs3)cc(C(F)(F)F)c12	-2	4	8	3	1	.	.
O=C(COc1ccc2ccccc2c1)NCCc1ccc2c(c1)OCCO2	5	-1	1	5	-2	.	.
CCCCn1c(SCC(=O)Nc2ccc3c(c2)CCC3)nc2ccccc2c1=O	-1	0	4	-6	1	.	.
CC(C(=O)O)N1C(=O)/C(=C/C=C/c2ccco2)SC1=S (configuration not stated)	-87*	83*	50*	9	-4	58*	87*
Cn1cnc2c1c(=O)n(Cc1ccc(Cl)cc1Cl)c(=O)n2C	1	-2	2	-9	-7	.	.
Cc1ccccc1CS(=O)(=O)CCC(=O)NCCN1CCN(c2cccc(Cl)c2)CC1	0	59*	62*	-7	62*	10	24	GLD-1 TGE cf=-2
Cc1ccc(-c2nc(CS(=O)CC(=O)NCCC(C)C)c(C)o2)cc1 (configuration not stated)	-1	6	5	2	2	.	.

High-throughput results as filed in PubChem.
